Measurements taken from PubChem BioAssay (NCI).
The panel holds about 83,000 compounds, 20% with a hit somewhere; the sample as a whole holds those more often.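 Treatment: one concentration, 48 hours, 96-well format. Scoring: percent growth, with anything below 10 considered active.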 Values without a mark were called inactive. Active and inactive are the calls of the source.

What was measured:
Experiment in all cases: NCI-60 one-dose screen, 48 h (100 = growth as untreated, 0 = no growth, -100 = all killed)
Settings in all cases: 10 µM unless noted
NCI-H23 lung = test system: NCI-H23 lung
NCI-H226 lung = test system: NCI-H226 lung
NCI-H322M lung = test system: NCI-H322M lung
HOP-62 NSCLC = test system: HOP-62 NSCLC
NCI-H460 lung = test system: NCI-H460 lung
HOP-92 NSCLC = test system: HOP-92 NSCLC
NCI-H522 lung = test system: NCI-H522 lung
A549/ATCC NSCLC = test system: A549/ATCC NSCLC
786-0 renal = test system: 786-0 renal
COLO 205 colon = test system: COLO 205 colon
DU-145 prostate = test system: DU-145 prostate
K-562 leukemia = test system: K-562 leukemia
MALME-3M melanoma = test system: MALME-3M melanoma
MDA-MB-231 breast = test system: MDA-MB-231 breast
RXF 393 renal = test system: RXF 393 renal
SF-268 CNS = test system: SF-268 CNS
SF-295 CNS = test system: SF-295 CNS
SF-539 CNS = test system: SF-539 CNS
UACC-257 melanoma = test system: UACC-257 melanoma
M14 melanoma = test system: M14 melanoma

| Compound | growth (NCI-H23 lung) [%] | growth (NCI-H226 lung) [%] | growth (NCI-H322M lung) [%] | growth (HOP-62 NSCLC) | growth (NCI-H460 lung) | growth (HOP-92 NSCLC) | growth (NCI-H522 lung) | growth (A549/ATCC NSCLC) | growth (786-0 renal) | growth (COLO 205 colon) | growth (DU-145 prostate) | growth (K-562 leukemia) | growth (MALME-3M melanoma) | growth (MDA-MB-231 breast) | growth (RXF 393 renal) | growth (SF-268 CNS) [%] | growth (SF-295 CNS) | growth (SF-539 CNS) | growth (UACC-257 melanoma) | growth (M14 melanoma) |
| --- | --- | --- | --- | --- | --- | --- | --- | --- | --- | --- | --- | --- | --- | --- | --- | --- | --- | --- | --- | --- |
| CC(C)(C)n1cc(-c2ccnc(NCCCNS(=O)(=O)c3ccc(Cl)cc3)c2)c(-c2cccc(O)c2)n1 | 14 | 14 | 10.6 | 9.75% (active) | -66.7% (active) | -2.33% (active) | -55.7% (active) | 9.33% (active) | -35.2% (active) | -86.8% (active) | 13.1% | -23.3% (active) | -44.5% (active) | -24.4% (active) | -12% (active) | 20.7 | -45% (active) | -26.1% (active) | -39.3% (active) | -23.2% (active) |
| CC12CCCC(CC(=O)c3[nH]c4ccccc4c31)C2 (stereo not given) | 33.5 | 60.8 | 35.7 | 28.2% | 7.52% (active) | 47% | 2.33% (active) | 27.7% | 41.4% | 7.12% (active) | -15.6% (active) | 11.2% | 36.4% | 37.9% | -21.7% (active) | 63.7 | 15.1% | -19.1% (active) | 66.1% | 3.66% (active) |
| Cc1ccc(S(=O)(=O)c2nc(-c3ccccc3)oc2S(C)(=O)=O)cc1 | 76.3 | 90.5 | 106 | 80.7% | 80% | -27.4% (active) | -84.4% (active) | 85.6% | -16.5% (active) | -76.6% (active) | 30.4% | 2.49% (active) | -77.8% (active) | 13.6% | 10.4% | 68.6 | 89.4% | -23.1% (active) | 74.8% | 17.8% |
| COc1ccc(C2=C(c3cc(OC)c(OC)c(OC)c3)C(=O)CC2)cc1 | 14.2 | 46.5 | 47.8 | 38.1% | 0.331% (active) | 40% | -35.5% (active) | 24.7% | 28.9% | -27.9% (active) | -19.3% (active) | 20.5% | 35.3% | 17.2% | 1.23% (active) | 33 | 9.47% (active) | 0.222% (active) | 65.4% | 2.99% (active) |
| N[C@@H]1CCN(C(=O)c2cc3cc(Cl)c(F)c(F)c3[nH]2)C1 | 92.8 | 75 | 87.1 | 84.4% | 99.8% | 74.1% | 80.1% | 93.6% | 86.6% | 110% | 102% | 83.4% | 97.8% | 79.6% | 87.1% | 79.8 | 94.9% | 86.8% | 99.7% | 89.8% |
| O=C(Nc1ccc2c(c1)OCCO2)C(=O)c1c[nH]c2ccccc12 | 24.5 | 82.7 | 54.3 | 42.9% | 8.62% (active) | 1.01% (active) | -40.4% (active) | 47.7% | 59.7% | 10.2% | 7.38% (active) | 12.2% | 46.6% | 28.9% | 24.3% | 46.1 | 23.8% | -6.87% (active) | 70.7% | 19.9% |
| CCOC(=O)CC(=O)OC | 106 | 101 | 111 | 102% | 101% | 96.4% | 90.2% | 101% | 101% | 101% | 118% | 103% | 114% | 121% | 114% | 111 | 110% | 95.7% | 96.9% | 96.1% |
| CC(NNC(C)c1ccccc1)c1ccccc1 (stereo not given) | 103 | 98.8 | 122 | 105% | 106% | 96.4% | 93.9% | 104% | 109% | 105% | 110% | 114% | 123% | 113% | 116% | 109 | 111% | 101% | 109% | 101% |
| O=C(NCCCNc1nccc(-n2ccc3cccnc32)n1)c1c(F)cccc1F | 101 | 99.4 | 103 | 101% | 104% | 110% | 101% | 102% | 98% | 113% | 107% | 98.7% | 106% | 95.5% | 108% | 96.3 | 98.4% | 97.9% | 113% | 102% |
| COc1ccc(S(=O)(=O)NCCCNc2nccc(-c3c(-c4cccc([N+](=O)[O-])c4)nc4sccn34)n2)cc1 | 47.3 | 34.8 | 67.6 | 61% | 44.4% | 82.1% | 32.4% | 52.2% | 66.6% | 36.4% | 51.6% | 28.7% | 58% | 59.5% | 67.1% | 49 | 43.7% | 75.6% | 53% | 41.6% |
| CC(C)CSc1nc(NN)c(C#N)c(-c2ccccc2)n1 | 99.7 | 89.1 | 89.5 | 94.1% | 97.4% | 108% | 88.2% | 105% | 98.4% | 111% | 103% | 94.5% | 118% | 107% | 90.1% | 84.6 | 88.1% | 94.5% | 110% | 107% |
| CCOC(=O)c1ccc(NC(=O)N2CC(C)OC(C)C2)cc1 (stereo not given) | 92 | 98.1 | 111 | 91.7% | 104% | 81.2% | 94.6% | 106% | 98.6% | 116% | 111% | 89.9% | 101% | 96.5% | 98.6% | 106 | 98.5% | 95.8% | 106% | 107% |
| CC(C)CSc1nc(NN)c(C#N)c(-c2ccc(F)cc2)n1 | 70.4 | 80.3 | 74.9 | 47.3% | 52.1% | 105% | 63.2% | 77.1% | 85.9% | 97.1% | 66.5% | 58.8% | 95.5% | 86.8% | 79.3% | 62.6 | 44.7% | 65.9% | 105% | 78.9% |
| COc1ccc(S(=O)(=O)n2cc(C(=O)C(=O)Nc3ccncc3)c3ccccc32)cc1F | 65.2 | 82.9 | 88.6 | 61.4% | 69.5% | 62.1% | 65.3% | 71% | 84.7% | 94% | 86.4% | 58.8% | 76.4% | 57.1% | 90.9% | 81.7 | 43.2% | 69.1% | 105% | 93.2% |
| O=[N+]([O-])c1ccc(C(c2ccccc2)c2ccccc2)cc1 | 89.6 | 100 | 78 | 102% | 94% | 85.9% | 87% | 91.5% | 99.4% | 92.6% | 105% | 91.9% | 107% | 86.3% | 100% | 98.7 | 88.7% | 104% | 96.9% | 105% |
